# Screens deposited in PubChem by Broad Institute.
# INS-1E GSIS act: GLuc luminescence reporter in INS-1E cells, primary screen for activators of glucose-dependent secretion of insulin | INS-1E GLuc reporter insulin secretion, 2-3 h | activation, % at 16.6 µM | 370,000 tested, 0.61% active;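 active means lowest replicate activation of at least 40%, so every replicate reaches that level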;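 further: 0% = median of neutral control wells and 100% = median of IBMX positive control wells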
# rRNA inh HTS: inhibits bacterial ribosomal RNA function over humanized ribosomes; E. coli WT GFP vs humanized-ribosome RFP mutants, fluorescence, 24 h; active compounds read low; DMSO median 0, no signal -100; AID 720706; GFP signal change (wild-type ribosome), % (concentration not given with the values); 350,000 tested, 1.6% active;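 active means significant combined selectivity score with lowered wild-type GFP, culture density cut under 30%, mutant RFP and density less affected; inactive means any of these conditions unmet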
# DENV2 CPE: inhibitors of DENV2 cytopathic effect | DENV2-infected cells, cytopathic effect rescue, plate reader | CPE inhibition, % at 9.99 µM | 350,000 tested, 1.7% active; in the data active means CPE inhibition above about 20%, passing the limit was not always enough; inconclusive means no clear call, values can overlap the other calls; tested in BHK-21 cells;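 further: 0% = median of neutral control wells and 100% = median of positive control wells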
# CaV13 FRET inh: Primary screen for inhibitors of IQ motif and Ca2+-dependent inactivation inhibitor domain binding in CACNA1D, Förster resonance energy transfer in living cells, …. HEK cells, CFP/YFP FRET ICDI-IQ, plate reader, 10 min; percent FRET-ratio fall versus neutral wells. inhibition, % at 12.3 µM. 340,000 tested, 0.098% active. AID 743397;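 active means mean replicate inhibition of at least 30% and at least 1% of replicates passing that level; inconclusive means only one of the two criteria is met; inactive means neither criterion is met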;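 further: 0% = median of the neutral control wells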
# PGC1a acetyl inh: modulators of PGC1a acetylation; U2OS PGC1a acetylation, AlphaScreen anti-acetyl-lysine; with virally co-expressed GCN5 acetyltransferase; inhibition, % at 15.6 µM; 350,000 tested, 0.17% active; AID 651687;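 active means every replicate shows inhibition of at least 40%; inconclusive means mean inhibition at least 40% but some replicate below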;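 further: 0% = neutral control wells and 100% = positive control wells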
# ERAP1 HTS inh: ERAP1 (human) enzyme inhibition; AID 652197; recombinant ERAP1, Leu-AMC fluorescence, 60 min; Q9NZ08; 340,000 tested, 0.15% active; inhibition, % at 10.7 µM;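 active means mean replicate inhibition of at least 30%, or all replicates individually reaching that 30% level; inactive means mean below 30% and not every replicate reaching it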;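 further: 0% = neutral control wells and 100% = L-leucinethiol positive control wells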
# Target sequence (Q9NZ08 whole entry, looked up): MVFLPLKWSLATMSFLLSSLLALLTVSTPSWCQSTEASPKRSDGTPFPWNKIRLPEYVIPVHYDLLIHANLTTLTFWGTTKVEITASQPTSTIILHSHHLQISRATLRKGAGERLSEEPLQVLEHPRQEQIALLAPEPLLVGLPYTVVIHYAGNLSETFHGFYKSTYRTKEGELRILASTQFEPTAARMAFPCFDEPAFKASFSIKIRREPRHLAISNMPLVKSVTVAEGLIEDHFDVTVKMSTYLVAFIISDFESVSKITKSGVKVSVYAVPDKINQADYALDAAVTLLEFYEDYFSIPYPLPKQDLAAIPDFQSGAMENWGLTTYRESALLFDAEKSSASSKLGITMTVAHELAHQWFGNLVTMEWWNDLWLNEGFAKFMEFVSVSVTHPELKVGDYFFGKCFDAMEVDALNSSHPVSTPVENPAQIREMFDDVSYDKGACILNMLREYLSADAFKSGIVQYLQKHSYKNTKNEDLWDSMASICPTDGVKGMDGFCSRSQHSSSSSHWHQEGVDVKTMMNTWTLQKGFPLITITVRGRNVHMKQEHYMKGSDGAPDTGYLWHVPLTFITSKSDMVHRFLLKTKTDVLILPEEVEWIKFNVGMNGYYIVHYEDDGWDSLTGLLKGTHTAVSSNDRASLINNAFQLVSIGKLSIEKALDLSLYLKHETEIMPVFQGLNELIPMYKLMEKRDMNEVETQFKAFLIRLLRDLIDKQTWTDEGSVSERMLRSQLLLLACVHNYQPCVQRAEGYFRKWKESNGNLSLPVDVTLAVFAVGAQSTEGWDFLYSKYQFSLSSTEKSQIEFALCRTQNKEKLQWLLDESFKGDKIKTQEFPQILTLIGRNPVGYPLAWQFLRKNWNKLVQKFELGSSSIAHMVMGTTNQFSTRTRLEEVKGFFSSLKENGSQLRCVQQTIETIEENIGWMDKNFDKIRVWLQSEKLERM
# AID977621: growth inhibition of wild-type GFP E. coli, dose response, H69 mutant RFP, cherry-pick; AID 977621; shares compounds with rRNA inh HTS; activity change, negative = inhibition at 50 µM; E. coli wild-type GFP strain growth, fluorescence, 24 h; 1,900 tested, under 10 active;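 active means Wild-type ribosome reporter drop at least double the humanized mutant ribosome reporter drop, growth loss under a set limit; inconclusive means no clear call, values can overlap the other calls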;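 further: wild-type GFP and H69 mutant RFP strains grown together 50/50 in each well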
# AID977628: E. coli growth inhibition, wild-type GFP versus h24 humanized RFP strain, dose response, h24 mutant RFP vs wild-type GFP, cherry-pick; 1,900 tested, under 10 active; shares compounds with rRNA inh HTS; activity change, negative = inhibition at 50 µM; E. coli WT GFP strain growth, fluorescence, 24 h; AID 977628;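 active means compound lowering the normal-ribosome reporter at least twice as much as the humanized-ribosome reporter, growth loss under a set limit; inconclusive means no clear call, values can overlap the other calls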;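 further: wild-type GFP and h24 humanized RFP strains co-cultured 1 to 1 per well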
# Active calls of the source: *; ? = inconclusive; . = no result given; ! = repeats disagree. Compounds with a hit are over-represented: about 3.2% of the library has one in this group of screens.
SMILES,INS-1E GSIS act,rRNA inh HTS,DENV2 CPE,CaV13 FRET inh,PGC1a acetyl inh,ERAP1 HTS inh,AID977621,AID977628
O=C(C[n+]1cc(-c2ccc(Br)cc2)n2c1CCCCC2)c1ccccc1,-30,-50,2,-7,0,7,.,.
O=C(C[C@@H]1C[C@H]2c3cc(NC(=O)C4CCC4)ccc3O[C@H]2[C@H](CO)O1)NC1CCCCC1,-21,-5,1,.,3,1,.,.
COc1cc2ccccc2cc1C(=O)NCC(c1cccs1)N(C)C (stereo unspecified),7,-24*,-1,-7,.,-5,?,-3.9
CCC(=O)N1[C@H](CO)[C@@H]2c3ccccc3N(C(=O)Nc3ccc(Cl)cc3)C[C@@H]21,2,-22*,?,.,-4,-4,-13,.
O=C(N[C@@H]1C=C[C@@H](CC(=O)N2CCc3ccccc3C2)O[C@@H]1CO)C1CCOCC1,9,6,-4,.,4,2,.,.
C[C@@H]1CN([C@@H](C)CO)C(=O)c2cc(NS(=O)(=O)c3ccc(F)cc3)ccc2O[C@H]1CN(C)Cc1ccncc1,2,-3,-2,.,-1,2,.,.
Cc1cc(C(=O)COC(=O)c2ccc(O)cc2)c(C)n1CC(F)(F)F,4,-20*,-2,-3,4,-3,-11,-4.5
CC1CCCN(C(=O)C(C)Nc2cc(Cl)ccc2N2CCOCC2)C1 (stereo unspecified),1,-29*,5,-2,.,9,?,.
C[C@@H]1CN([C@@H](C)CO)C(=O)c2cccc(NC(=O)Nc3ccc(F)cc3)c2O[C@H]1CN(C)Cc1ccc(C(=O)Nc2ccccc2N)cc1,5,-9,0,.,5,0,.,.
C[C@H](CO)N1C[C@H](C)[C@@H](CN(C)C)OCCCC[C@H](C)Oc2ccc(NC(=O)Nc3cccc4ccccc34)cc2C1=O,19,1,-16,.,-7,-1,4,?
O=C(NCCCn1ccnc1)c1sc2cc([N+](=O)[O-])ccc2c1Cl,32,-16*,?,-3,5,-3,-17,-18
Cn1c(CO)cnc1SCC(=O)c1ccc(Br)cc1,0,-21*,-1,-1,7,12,1.8,-5.8
Cc1cc2nc(SCC(=O)O)nc(C)c2cc1C,14,-17*,8,-7,-4,-2,-16,.
O=C(c1ccccc1)N1CCN(c2ccc([N+](=O)[O-])c(NCC3CCCO3)c2)CC1 (stereo unspecified),19,-32*,5,-1,1,-1,-6.9,-4.1
Cc1ccccc1NCc1ccc([N+](=O)[O-])s1,-3,-34*,-11,-6,-21,-1,.,-6.7
O=C(NC[C@H]1N[C@H](CO)[C@@H]1c1ccc(-c2cncnc2)cc1)C1CCC1,3,-1,.,.,.,.,.,.
COc1ccc(S(=O)(=O)Nc2ccc3c(c2)C(=O)N([C@H](C)CO)C[C@@H](C)[C@H](CN(C)Cc2ccc4c(c2)OCO4)OCCCC[C@@H](C)O3)cc1,-22,3,3,.,-6,-5,.,.
COc1ccc(C(=O)N2C[C@H]3[C@@H](c4ccccc42)[C@@H](CO)N3Cc2ccc(Cl)cc2)cc1,-14,-51*,-13,.,-14,1,.,?
COc1ccc(OC)c(NC(=O)CN(C)CC(=O)Nc2ccccc2Br)c1,10,-25*,5,-5,.,8,-20,?
COC(=O)c1ccc(OS(=O)(=O)c2ccc(NC(C)=O)cc2)cc1,-20,-21*,1,-19,.,2,.,?
COc1ncnc2c1sc1nc(-c3ccccc3)c3c(c12)CCCC3,0,.,.,-4,.,.,.,.
O=C(COc1cccc(NC(=O)c2cccs2)c1)c1ccc(F)cc1,-8,-16,14,-5,.,3,.,.
COC(=O)C[C@H]1C[C@@H]2c3cc(NC(=O)Nc4ccc(C(F)(F)F)cc4)ccc3O[C@@H]2[C@H](CO)O1,-3,-25*,-5,.,5,.,.,?
Cc1c(Cc2ccccc2)sc(NC(=O)Cc2ccccc2)c1C(N)=O,10,-18*,.,.,7,6,-4.5,-11
Clc1ccc2nc(CN3CCCc4ccccc43)cn2c1,23,-20*!,-2,-8,-5,-1,-8.9,.
SMILES,INS-1E GSIS act,rRNA inh HTS,DENV2 CPE,CaV13 FRET inh,PGC1a acetyl inh,ERAP1 HTS inh,AID977621,AID977628
Cc1ccc(NC(=O)c2ccc([N+](=O)[O-])o2)c(C)c1,2,-33*,-2,-7,-21,0,.,-16
COc1ccc(NC(=O)Nc2ccc3c(c2)CC(=O)N([C@@H](C)CO)C[C@@H](C)[C@H](CN(C)S(=O)(=O)c2cccs2)O3)cc1,6,-4,18,.,12,-1,.,.
C[C@H](CO)N1C[C@H](C)[C@H](CN(C)CC2CCCCC2)OCCCC[C@H](C)Oc2ccc(NC(=O)Nc3ccccc3)cc2C1=O,-11,-1,-4,.,9,-5,.,.
O=C(COC(=O)c1c(F)cccc1F)Nc1ccc2[nH]c(=O)[nH]c2c1,-9,9,-5,0,.,0,.,.
C[C@@H]1CN([C@H](C)CO)C(=O)c2c(c3ccccc3n2C)-c2ccccc2CO[C@@H]1CN(C)C(=O)CCN(C)C,14,-19*!,3,-6,.,.,.,-3.8
CSc1nsc(SCc2ccc(F)cc2)n1,.,.,.,-5,1,.,.,.
C=C1SC(=Nc2ccccc2Cl)N(C(=O)c2sc3ccccc3c2Cl)C1(C)C,13,5,0,-8,.,3,.,.
COc1ccc(CC(=O)Oc2ccc(C)cc2C)cc1,5,-23*,6,-7,.,1,-5.7,-5.9
COc1ccc(C[C@H]2CCn3nncc3COC[C@@H](c3ccccc3)NC2=O)cc1,-1,0,.,.,.,.,.,.
Cc1ccc(CSc2ncnc3onc(C)c23)cc1,16,7,-3,-5,.,-6,.,.
NNC(=O)COc1ccccc1[N+](=O)[O-],-7,6,-2,0,-3,3,.,.
C[C@@H]1CN([C@H](C)CO)C(=O)Cc2cc(NC(=O)NC3CCCCC3)ccc2O[C@@H]1CN(C)C(=O)NC1CCCCC1,3,2,-3,.,14,2,.,.
CCOC(=O)c1csc(NC(=O)CC2CCCC2)n1,4,-20*,1,-7,-1,0,-20,.
Nc1ccc(-c2nc3ccccc3[nH]2)cc1,-4,-3,15,14,-2,1,.,.
